Many of the other results were omitted from the sample, so hits are more common in it than they were.
Pf apPOL inh = Pf-apPOL DNA polymerase inhibition; Recombinant Pf-apPOL, molecular beacon fluorescence, 1.5 h; inhibition, % at 10 µM; AID 1794808; actives 0.25% (n = 210,000)
mHTT-CaM PPI inh = disrupts binding of mutant huntingtin to calmodulin. actives 3.6% (n = 190,000). P42858. inhibition, % at 15 µM. AlphaScreen His-mHTT/GST-CaM binding, luminescence. AID 1671202
Large screens that a line does not name were inactive. Cut-off read from the data, not from the text of the source: active = inhibition above about 50%; inactive = the rest.

CCN(CC)S(=O)(=O)N1CCC(C(=O)NC2CCCc3ccccc32)CC1 (centres undefined)	none
CN1c2ccccc2C(C)(C)C12C=Cc1cc([N+](=O)[O-])ccc1O2 (centres undefined)	none
CCN1CCn2cc(C(=O)N3CCN(c4ccccc4F)CC3)nc2C1	none
CC(C)NC(=O)c1ccccc1NC(=O)CN(c1ccccc1F)S(=O)(=O)c1ccccc1	Pf apPOL inh 92
O=C(Cc1noc2ccccc12)NCCNc1cc(-n2cccn2)ncn1	none
Cc1nc2sc(-c3ccc([N+](=O)[O-])o3)c(N)c2c(C)c1Cl	none
COc1ccccc1CN1COc2ccc3c(c2C1)OC(=Cc1ccncc1)C3=O	mHTT-CaM PPI inh 100.3
C/C(=N/Nc1nnc(C)c(=O)[nH]1)C(=O)O	mHTT-CaM PPI inh active (no result: Pf apPOL inh)
O=C1Nc2cc(C(=O)N3CCN(c4ccc(Cl)cc4)CC3)ccc2N2CCCCC12 (centres undefined)	none
O=C1CN(C(=O)c2ccc(Cl)cc2)C(c2ccc(F)cc2)c2cc(Br)ccc2N1 (centres undefined)	mHTT-CaM PPI inh 56
CCC(=O)NCCc1csc(C2CCCN(C(=O)c3ccccc3F)C2)n1 (centres undefined)	none
CCOc1ccc(Cl)cc1/C=C1/C(=O)ON=C1C	none
Cn1cnnc1Sc1nc2c(c(=O)n(C)c(=O)n2C)n1Cc1ccc(Cl)c(Cl)c1	none
Cc1ccc(Cn2c(CN3CCC(C(=O)NCCN(C)C)CC3)cc3ccccc32)cc1	mHTT-CaM PPI inh 99
CC(=O)C1=C(O)C(=O)N(c2ccccn2)C1c1ccc([N+](=O)[O-])cc1 (centres undefined)	none
CCOc1ccc(C(=O)N(C)Cc2ccccc2)cc1OCC	none
Cc1ccccc1C(=O)N1CCc2c(c(C(=O)NCc3ccc(F)cc3)nn2C)C1	none
O=[N+]([O-])c1ccc(-c2nnn(CNc3ccccc3)n2)cc1	mHTT-CaM PPI inh 53
O=C(c1ccoc1)N1CCN(c2[nH]ncc2-c2ccncc2)CC1	none
COc1ccc(N=c2scc(-c3ccc(I)cc3)n2CCO)cc1	mHTT-CaM PPI inh 66.0
O=c1c2cc(-c3ccccc3)sc2ncn1CCc1ccccc1	none
COc1ccc(Cl)cc1/C=C/c1ccc2cccc(O)c2n1	mHTT-CaM PPI inh 52.0
O=C(NCCCN1CCc2ccccc2C1)C1CCCN(c2cn[nH]c(=O)c2)C1 (centres undefined)	none
O=S(=O)(c1cc(Cl)c(Cl)cc1Cl)N1CCCC1	none (no result: mHTT-CaM PPI inh)
O=C(C1CCC(c2ccc(F)cc2)N(C(=O)c2ccccc2)C1)N1CCOCC1 (centres undefined)	none
Cn1c(C(=O)NC2CC2)cc2c1CCN(Cc1cccc(F)c1)C2	none
Cc1ccc(C(=O)N2CCN(c3cccc(Cl)c3)CC2)cc1	none
Fc1cccc(CN2CCc3nc(N4CCN(c5ccccn5)CC4)ncc3C2)c1F	none
CCOCCCNC(=O)c1c[nH]c2ccc(S(=O)(=O)N(C)c3ccccc3C)cc2c1=O	none
O=[N+]([O-])c1ccccc1CNc1ccc2cn[nH]c2c1	mHTT-CaM PPI inh 59
Cc1cc(OCC(=O)Nc2ccccc2F)ccc1Br	none
COc1cc(/C=C2\C(=O)Nc3ccc(Br)cc32)cc(OC)c1O	mHTT-CaM PPI inh 100
Cc1cc(C2C(C#N)=C(N)N(c3cccnc3)C3=C2C(=O)CC(c2ccccc2)C3)c(C)s1 (centres undefined)	mHTT-CaM PPI inh 58.0
O=C(COc1ccc(Cl)cc1)N1CCN(c2nc(CN3CCCCC3)cs2)CC1	mHTT-CaM PPI inh 50.1
COc1ccccc1C(NC(C)=O)c1ccc2cccnc2c1O (centres undefined)	mHTT-CaM PPI inh 100.0
COc1ccc(-n2nc3c(c2NC(=O)c2cccc(OC)c2)CSC3)cc1	none
CC(CCC(=O)O)C1CCC2C3CC(O)C4CC(O)CCC4(C)C3CCC12C (centres undefined)	none
COc1cc(/C=C2\C(=O)Nc3ccc(Br)cc32)cc(Br)c1O	mHTT-CaM PPI inh 100
COc1cc(/C=C/c2ccc3cccc(O)c3n2)cc(OC)c1O	mHTT-CaM PPI inh 74.0
Cc1oc(C2CCN(C(=O)c3ccccc3)CC2)nc1C(=O)N1CCOCC1	none
O=C(NCCN1CCC(Cc2ccccc2)CC1)c1ccc2c(c1)NC(=O)C1CCCCN21 (centres undefined)	mHTT-CaM PPI inh 97
CC1(O)NC(C(C#N)C#N)=C(C#N)C(c2ccc(F)cc2)C1[n+]1ccccc1 (centres undefined)	none
O=C(NCCNC(=O)c1ccccc1O)c1ccccc1O	none
Cc1ccc(CNC(=O)C2CCCN(c3nn4c(=O)c5c(nc4s3)CCCC5)C2)cc1 (centres undefined)	none
Cc1noc(C)c1C1CCCN1C(=O)NC(C)(C)C (centres undefined)	none
CC1CN(C(=O)c2ccc(C#N)cc2)CC1c1nc(-c2cccnc2)no1 (centres undefined)	none
CCc1nc2c(NC(=O)c3ccc(C(F)(F)F)cc3)cccn2n1	mHTT-CaM PPI inh 54
Cc1cccc2nc(CSc3ncc(C#N)c(N)n3)cc(=O)n12	none
CCN(CCNC(=O)C1CCc2nc(N3CCCC3)ncc2C1)c1ccccc1 (centres undefined)	none
O=C(Nc1nc2c(s1)CCCC2)C(c1ccccc1)n1cccc1 (centres undefined)	mHTT-CaM PPI inh 95
O=S(=O)(c1cc(Cl)ccc1Cl)N1CCN(C23CC4CC(CC(C4)C2)C3)CC1	none
Cc1ccc(-c2nnc(-c3ccc(-n4ccnc4)nc3)o2)cc1F	none
CCc1ccc(NC(=O)C(=O)NCc2ccccc2C)cc1	none
O=C(Nc1ccccc1[N+](=O)[O-])c1ccc(Cl)c(S(=O)(=O)NCc2ccccc2)c1	none
O=C(Nc1ccccc1)N1CCC2(C1)C(=O)Nc1ccccc12 (centres undefined)	none
FC(F)(F)c1cccc(CN2CC(c3nc(Cc4ccccc4)no3)C2)c1	mHTT-CaM PPI inh 62
Cn1ccnc1SCc1cc(=O)c(OC(=O)C2(c3ccc(Cl)cc3)CCCC2)co1	mHTT-CaM PPI inh 88.5
COc1ccc(C2CC(=O)Oc3c(C(CCN4CCCC(C)C4)c4cc(OC)c(OC)c(OC)c4)c(OC)cc(OC)c32)cc1 (centres undefined)	mHTT-CaM PPI inh 61.0
CC(=O)Nc1ccc(N=Cc2cc3c(cc2[N+](=O)[O-])OCO3)cc1	none
CCSC1=NSC2=NC(=O)/C(=C\c3cccnc3)C(=N)N12	none
Cc1ccc(N2CCN(C(=O)c3cccc4[nH]cc(CN5CCCC5)c34)CC2)cc1	mHTT-CaM PPI inh 78
COc1ccccc1C1CC(c2cc(Cl)ccc2O)=NN1 (centres undefined)	none
COCCn1c(C2CCN(C(=O)c3ccc(C)cc3)C2)nc2cccnc21 (centres undefined)	none
COc1ccc(-c2cc3ccccn3c2C)cc1OC	none
Cc1ccsc1C(=O)N1CCC(c2noc(N)c2C)CC1	none
Cc1nc2cc(N3CC(C(=O)NCc4ccc(OC(C)C)cc4)CC3=O)ccc2o1 (centres undefined)	mHTT-CaM PPI inh 100
O=C(Nc1nnc(-c2ccno2)o1)c1ccc2ncsc2c1	Pf apPOL inh 57, mHTT-CaM PPI inh 90
COCCNC(=O)CSc1nnc2c(=O)n(Cc3ccccc3)ccn12	none
CC(C)C1(C)N=C(c2ccc3c(c2)OCO3)CC(c2ccccc2O)N1 (centres undefined)	mHTT-CaM PPI inh 64.0
O=C(CC(=O)c1ccccc1Cl)c1ccccc1O	mHTT-CaM PPI inh 50.0
COc1ccc(CC(=O)Nc2nnc(C3CC(=O)N(c4ccc(OC)cc4)C3)o2)cc1 (centres undefined)	none

Screening results deposited in PubChem by University of Kansas High Throughput Screening Laboratory.
